This is a sample that favours compounds with a hit; in the whole collection about 4.6% have one here.
TRHR ag: qHTS for Small Molecule Agonists and Allosteric Enhancers of Human TRH Receptor: Primary Screen for Agonists; activation, % at 2 µM; 0.18% of 360,000 active; AID 493084, 2011; Thyrotropin-releasing hormone receptor (Homo sapiens), P34981; TRHR cells, calcium flux fluo-8, FDSS agonist mode; also: 0% is about no effect
Target sequence (P34981 whole entry, looked up): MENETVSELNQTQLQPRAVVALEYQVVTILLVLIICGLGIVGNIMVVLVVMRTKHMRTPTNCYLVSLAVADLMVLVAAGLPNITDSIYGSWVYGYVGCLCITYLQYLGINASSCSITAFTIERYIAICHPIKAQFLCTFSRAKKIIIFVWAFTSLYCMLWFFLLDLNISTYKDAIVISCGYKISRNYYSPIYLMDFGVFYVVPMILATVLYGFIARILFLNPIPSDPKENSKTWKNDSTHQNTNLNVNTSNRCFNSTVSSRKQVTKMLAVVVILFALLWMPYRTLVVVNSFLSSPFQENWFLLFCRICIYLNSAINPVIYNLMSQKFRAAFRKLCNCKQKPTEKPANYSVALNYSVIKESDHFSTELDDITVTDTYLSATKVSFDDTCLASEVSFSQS
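Fluo-8-loaded TRHR cells; 10 s baseline, compound added, kinetic Ca2+ fluorescence read 1/s, agonist mode.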
D1 agonist: Allosteric Agonists of the Human D1 Dopamine Receptor: qHTS. D(1A) dopamine receptor (Homo sapiens), P21728. HEK293 T-REx D1 cells, calcium flux, agonist mode. activation, % at 2 µM. 1% of 360,000 active. AID 504660, 2011; also: 0% is about no effect
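Agonism was scored from calcium flux recorded over 180 s (1 read/s) after pintool compound addition, following a 10-cycle baseline. Cells were inducible force-coupled HEK293 TREx D1, plated overnight at 30 C and loaded with no-wash calcium dye.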
D1 antag: Antagonist of Human D 1 Dopamine Receptor: qHTS; AID 504652, 2011; HEK293 TREx D1 cells, calcium flux, dopamine EC80; active compounds read low; activity change, negative = inhibition, % at 10 µM; 3.2% of 360,000 active; D(1A) dopamine receptor (Homo sapiens), P21728; in the data active = activity change below about -30%; also: % is scaled to controls: 0 for no effect and ±100 for the full control effect
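Compound effects on dopamine-evoked calcium signalling were measured in tetracycline-induced HEK293 Trex D1 cells. Dopamine at EC80 followed a 180 s compound pre-read, and fluorescence was tracked kinetically for 180 s more.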
TRHR PAM: qHTS for Small Molecule Agonists and Allosteric Enhancers of Human TRH Receptor: Primary Screen for Enhancers; AID 493056, 2011; enhancement, % at 2 µM; TRHR cells, fluo-8 calcium fluorescence, EC20 TRH enhancement; 0.66% of 360,000 active; in the data active = enhancement above about 30%; also: 0% is about no effect
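Enhancer read-out: after compound pinning and an initial kinetic agonist-mode read, an EC20 of TRH (10 nM final) was injected and fluo-8 calcium signal (Ex 480/Em 530) followed at 1 s/cycle for 100 cycles in TRHR-expressing cells.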
D1 potentiator: Potentiators of Human D1 Dopamine Receptor: qHTS | 0.036% of 360,000 active | potentiation, % at 10 µM | D(1A) dopamine receptor (Homo sapiens), P21728 | HEK293 TREx D1 cells, calcium flux, dopamine EC20 potentiation; in the data active = potentiation above about 30%; also: 0% is about no effect
Numbers without * were called inactive. Rule as the data show it, unless noted: active = activation above about 30%; inactive = the rest.

SMILES	TRHR ag	D1 agonist	D1 antag	TRHR PAM	D1 potentiator
COC(=O)c1cnc(Oc2ccc(NC(=O)NC(=O)c3c(OC)cccc3OC)cc2)cc1C(F)(F)F	2	2	-54*	3	-11
CCCCN1C(=O)C2Cc3c([nH]c4ccccc34)CN2C1=S (stereo unspecified)	6	16	-33*	-4	1
CCOC(=O)c1c(C)n(-c2ccc(C)cc2)c2ccc(O)c(CN(C)C)c12	0	34*	-24	2	-11
COc1ccc(-n2nc3ccc(NC(=O)c4cccc(OCCC(C)C)c4)cc3n2)cc1	2	2	10	36*	1
CCCn1c2ccccc2c2cnn(CC(=O)NCc3ccc(OC)cc3)c(=O)c21	-1	1	-1	1	-3
O=C(NCc1cccs1)C1CCCN1C(=O)Nc1ccccc1[N+](=O)[O-] (stereo unspecified)	0	1	9	-4	-4
Cc1ccc(C)c(N2CCN(C(=O)c3ccc4[nH]c(C)c(C)c4c3)CC2)c1	0	0	-33*	23	-4
COc1ccc(OCCC(=O)OCC(=O)Nc2cccc(S(=O)(=O)N3CCOCC3)c2)cc1	0	5	-18	0	-3
CCc1ccccc1NC(=O)N1CCC(CN2CCc3ccccc3C2)CC1	0	5	-4	2	3
COc1cccc(Nc2nc3ccccc3nc2NS(=O)(=O)c2cccs2)c1	1	16	-32*	-3	-6
CCOC(=O)CNc1ncc(C(F)(F)F)cc1Cl	0	4	20	1	-4
CCCOc1ccc(CNC(=O)C(NS(=O)(=O)c2cccs2)C(C)C)cc1 (stereo unspecified)	-1	0	11	13	0
COc1ccc(C(=O)N2CCCC(Nc3ccc(F)c(F)c3)C2)c(OC)n1 (stereo unspecified)	-1	-1	-35*	-1	4
COc1cccc2sc(N(CCCN(C)C)C(=O)COc3ccc(Cl)cc3)nc12	2	15	-27	0	-2
COc1ccc(OCC(=O)N(Cc2cccc(OC)c2)C2CCS(=O)(=O)C2)cc1 (stereo unspecified)	0	1	-5	-5	0
Cc1occc1C(=O)NC1CCCc2ccccc21 (stereo unspecified)	-1	5	-17	7	0
CCc1ccc(CNC(=O)C(CC)n2ccc3cc(S(=O)(=O)N4CCCCC4)ccc32)cc1 (stereo unspecified)	1	6	10	-1	-2
O=Cc1c(NCc2ccc(F)cc2)c2ccccc2[nH]c1=O	0	4	-36*	-8	-9
O=c1oc2c(CN3CCN(CCO)CC3)c(O)ccc2cc1-c1ccccc1	2	-1	-4	-2	-1
O=S(=O)(Nc1ccc(N2CCOCC2)nn1)c1ccccc1	0	2	-47*	13	-2
O=C(NCCc1ccc(Cl)cc1)c1ccc2c(c1)N(Cc1ccccc1)C(=O)CS2	0	1	3	7	-1
Cc1ccc(C(=O)NCC(c2ccc3c(c2)OCO3)N2CCN(c3ccc(F)cc3)CC2)cc1 (stereo unspecified)	0	1	-10	-1	2
COc1ccc(Nc2sc(C(=O)c3ccc(Cl)cc3)c(N)c2C(=O)Nc2ccccc2OC)cc1	11	78*	-50*	-17	2
Cc1cccc(-c2nc3ccccc3n3c(-c4ccccc4)c4c(=O)n(C)c(=O)n(C)c4c23)c1	0	0	0	14	-3
O=C(CCN=C1NS(=O)(=O)c2ccccc21)OCC(=O)c1ccccc1	0	5	-8	-4	-2
SMILES	TRHR ag	D1 agonist	D1 antag	TRHR PAM	D1 potentiator
CC(C)Oc1ccc(CNC(=O)C2CCN(C(=O)N3CC(C)Oc4ccccc43)CC2)cc1 (stereo unspecified)	0	1	4	-3	-5
COc1ccc2c(CNCCc3ccccc3OC)c(C(=O)O)n(Cc3ccc(F)cc3Cl)c2c1	1	0	9	2	6
CC(C)CN(C(=O)COc1ccc(-c2nnco2)cc1)C1CCS(=O)(=O)C1 (stereo unspecified)	1	1	-47*	-3	3
COc1ccc(N2CC(C(=O)Nc3ccc([N+](=O)[O-])cc3Br)CC2=O)cc1 (stereo unspecified)	0	-1	-5	0	-6
CC(=O)c1ccc(N2CCN(C(=S)Nc3cccc(F)c3)CC2)cc1	0	12	-40*	0	-3
Cc1ccc(OCc2cc(C(=O)N3CCN(C)C[C@@H]3c3ccccc3)no2)cc1C	1	9	-31*	-3	-2
COc1ccc(OC)c(Nc2ncc3c(n2)CCN(Cc2cc(OC)c(OC)c(OC)c2)C3)c1	-1	-1	-8	1	1
Brc1cccc(CNCCSc2nnnn2-c2ccccc2)c1	-2	5	7	-3	5
Cc1ccc(Cn2c(=O)n(Cc3ccccc3)c(=O)c3oc4ccccc4c32)cc1	0	2	10	36*	-4
CCc1cc(C(=O)Nc2sc(C)c(CC)c2C#N)no1	0	0	1	11	1
CCn1nc(C)c(Br)c1-c1nc(CS(=O)(=O)c2ccsc2)no1	0	0	-2	37*	4
COc1ccc(C)cc1NC(=O)C1CCN(S(=O)(=O)c2cc(Br)cc3c2N(C(C)=O)CC3)CC1	-1	-3	-2	-2	0
OCCCCNCc1ccc(OCc2ccc(Cl)cc2Cl)cc1	3	61*	-27	17	-9
CCc1sc(C(=O)Nc2ncccc2C)cc1C	0	4	-3	30*	-5
COc1cccc(CNS(=O)(=O)c2ccc(N3CCCCS3(=O)=O)cc2)c1	0	16	-22	-6	0
CN(CCOc1ccc(Cl)c(Cl)c1)Cc1ccccc1	0	1	2	-1	2
COCCCNCCOc1ccccc1-c1ccccc1	0	14	-44*	-1	-9
CN(C)CCCN1c2ccccc2Sc2ccccc21	2	42*	-81*	12	-4
CCOC(=O)N/N=C\c1sccc1C	0	2	-42*	-4	-3
CCOC(=O)c1c(C)[nH]c(C)c1S(=O)(=O)NCC(=O)Nc1cc(C)ccc1OC	-1	4	-7	-4	-2
Cc1c(/C=C(\C#N)C(=O)Nc2cccc(Cl)c2)c2ccccc2n1Cc1ccccc1	8	32*	6	0	-1
O=C(NCc1cccnc1)c1cccc2c1C(=O)N(C1CCCCC1)C2	0	-1	-58*	7	-6
CCOC(=O)Cc1csc(NC(=O)C(C)c2ccc([N+](=O)[O-])cc2)n1 (stereo unspecified)	9	58*	-38*	-6	-5
COc1ccc(C(=O)c2c(C)c3ccccc3n2CC(O)CNC(C)C)cc1 (stereo unspecified)	3	60*	-20	13	0
C/C(=N\NC(=O)Cc1ccc(Cl)cc1)c1ccc(F)cc1	0	5	-17	-2	0
CC(=O)Cc1nsc(NC(=O)c2ccc(-c3cc(C(F)(F)F)ccc3Cl)o2)n1	0	2	-33*	0	-4

Source: PubChem
